# From the supplement of paper PMC13380429
# A number with no mark means an inactive call.
# Test system: Vero E6 infected with SARS-CoV-2
# Experiment: inhibition of SARS-CoV-2 cytopathic effect; higher = more antiviral protection, active = above 15
# Details: 48 h
Compound,inhibition of SARS-CoV-2 cytopathic effect (1 nM) [%],inhibition of SARS-CoV-2 cytopathic effect (8.33 nM) [%],inhibition of SARS-CoV-2 cytopathic effect (100 nM) [%],inhibition of SARS-CoV-2 cytopathic effect (833.33 nM) [%],inhibition of SARS-CoV-2 cytopathic effect (10000 nM)
O=C(C[C@H]1CC(c2ccc(F)cc2F)=NO1)N1CCOCC1 (racemic),-1.54,0.9,2.24,0.99,1.2%
COc1cc(N)c(Cl)cc1C(=O)NC1CCN(Cc2ccccc2)CC1 [clebopride],-1.61,-0.47,-0.47,6.56,0.26%
Cc1cc(C)nc(NS(=O)(=O)c2ccc(N)cc2)n1 [sulfamethazine],-2.32,0.49,0.37,0.92,-1.06%
OCCOc1ccc(/C(=C(/CCCl)c2ccccc2)c2ccccc2)cc1 [ospemifene],-2.23,1.01,3.19,3.68,8.11%
Nc1nc(NC2CC2)cc(-c2cccc(Cl)c2Cl)n1,0.66,-1.17,-1.96,-0.45,-1.5%
CC[C@@H](Nc1c(Nc2cccc(C(=O)N(C)C)c2O)c(=O)c1=O)c1ccc(C)o1 [navarixin],-0.8,1.26,0.77,1.8,-2.11%
CCCCCCCCCCCCCCCC[n+]1ccn(Cc2ccccc2)c1C,-1.36,0.51,0.65,-4.4,-20.9%
COc1cc(Oc2ccnc3cc(OC)c(OC)cc23)ccc1NC(=O)NC(C)c1nccs1 (stereo not given),-1.6,0.95,1.7,0.48,-1.8%
CCCCN(CCCC)CCC(O)c1cc2c(Cl)cc(Cl)cc2c2cc(C(F)(F)F)ccc12 (stereo not given) [halofantrine],-1.32,2.28,3.05,-1.63,-1.68%
NC(=O)[C@@H](CCC(F)(F)F)N(Cc1ccc(-c2ncon2)cc1F)S(=O)(=O)c1ccc(Cl)cc1 [avagacestat],0.74,-2.98,-5.03,-4.21,-6.12%
CC(=O)c1ccc2c(c1)N(CCCN(C)C)c1ccccc1S2 [acepromazine],-0.95,1.58,-2.17,-3.24,-1.2%
COc1ncc2cc(C(=O)Nc3cc(C(=O)NCc4cccc(Cl)c4)ccc3Cl)c(=O)[nH]c2n1,-2.51,1.46,0.99,0.54,2.62%
CCCCCCCCCCCC(=O)N(CCO)CCO [lauric-diethanolamide],1.82,1.8,-1.44,1.01,-2.1%
C[C@H]1CO[C@@H]2Cn3cc(C(=O)NCc4ccc(F)cc4F)c(=O)c(O)c3C(=O)N12,0,1.03,1.79,1.33,-0.84%
CCCCCCCCCCCCCCOc1ccc(C(=O)O)o1,-3.57,0.74,1.46,-0.07,2.73%
COc1ccc(-c2ccc3ncc4c(c3c2)n(-c2ccc(N3CCNCC3)c(C(F)(F)F)c2)c(=O)n4C)cn1,0.99,2.5,-0.69,-8.37,-23.9%
Cc1ccc(OC[C@@H](O)[C@H](C)NC(C)C)c2c1CCC2 (racemic),-1.05,-1.6,-1.43,-0.36,-1.51%
COc1ccc(Cc2nccc3cc(OC)c(OC)cc23)cc1OC [papaverine],-0.41,0.26,-3.04,-2.94,-1.53%
Nc1nc2c(ncn2[C@@H]2O[C@H](CO)[C@@H](O)[C@H]2O)c(=O)[nH]1 [guanosine],-3.19,-0.4,-0.7,-1.53,0.09%
O=C(O)c1ccccc1Nc1cc(Cl)ccc1C(=O)O [lobenzarit],0.49,-0.08,0.37,2.27,-3.63%
CCCn1c(=O)[nH]c(=O)c2nc[nH]c21 [enprofylline],0.79,0.93,1.89,1.3,4.03%

Compound,inhibition of SARS-CoV-2 cytopathic effect (1 nM) [%],inhibition of SARS-CoV-2 cytopathic effect (8.33 nM) [%],inhibition of SARS-CoV-2 cytopathic effect (100 nM) [%],inhibition of SARS-CoV-2 cytopathic effect (833.33 nM) [%],inhibition of SARS-CoV-2 cytopathic effect (10000 nM)
CC(C)NC(=O)COc1cccc(-c2nc(Nc3ccc4[nH]ncc4c3)c3ccccc3n2)c1,-1.49,-1.42,0.74,1.37,1.49%
O=C(O)/C=C\c1c[nH]cn1 [cis-Urocanic acid],0.865,-1.24,-1.15,-0.955,1.12%
C[C@H](NCc1ccc(OCc2ccccc2F)cc1)C(N)=O [priralfinamide],-0.13,7.24,6.27,0.58,-1.48%
C#C[C@]1(O)CC[C@H]2[C@@H]3CCC4=Cc5oncc5C[C@]4(C)[C@H]3CC[C@@]21C [danazol],2.48,-0.9,1.74,3.55,6.39%
CC(C(=O)O)c1ccc2c(c1)Cc1cccnc1O2 (stereo not given) [pranoprofen],-0.06,4.49,2.65,1.95,-1.17%
NCC(=O)N[C@@H](CCC(N)=O)C(=O)O,0.35,-1.25,-2.03,2.57,-2.42%
CC(C)(C=O)Cc1cc(C(C)(C)C)c(O)c(C(C)(C)C)c1,3.54,2.95,2.75,2.01,1.01%
O=S(=O)(N[C@H]1CC[C@@](c2cc(F)ccc2F)(S(=O)(=O)c2ccc(Cl)cc2)CC1)C(F)(F)F,2.61,4.08,-0.09,-2.63,-2.01%
Cc1ccc(NC(=O)c2cccc(N(C)C)c2)cc1NC(=O)c1ccc(O)cc1,-3.41,-1.26,6.65,1.14,6.69%
Cn1ncnc1[C@H]1c2n[nH]c(=O)c3cc(F)cc(c23)N[C@@H]1c1ccc(F)cc1 [talazoparib],0.71,2.94,2.17,-0.1,-3.8%
COC(=O)Nc1ccc(-c2nc(N3CCOCC3)c3cnn(C4CCN(Cc5cccnc5)CC4)c3n2)cc1,-4.18,-1.95,3.87,-4.82,-2.6%
OC1=c2ccccc2=C(NC2CCCCC2)/C1=C\c1ccccc1,0.53,0.22,0.42,13.8,45.5% (active)
C#C[C@]1(OC(C)=O)CC[C@H]2[C@@H]3CCC4=CC(=NO)CC[C@@H]4[C@H]3CC[C@@]21CC (mixture of isomers) [norgestimate],-3.21,0.96,1.62,-2.37,-3.22%
COc1ccc(S(=O)(=O)N2c3ccc(Cl)cc3[C@](O)(c3ccccc3Cl)[C@@H]2C(=O)N2CCC[C@H]2C(N)=O)cc1OC [relcovaptan],-0.27,-0.84,0.53,1.63,2.72%
C/C=C/c1cc(OC)c(OC)cc1OC [alpha-asarone],0.99,0.62,-3.56,-3.9,-0.33%
CCn1c(-c2nonc2N)nc2cncc(CNC3CCNCC3)c21,0.63,-1.43,-0.75,-2.49,-3.57%
O=C(Nc1ccccc1)c1cc([N+](=O)[O-])ccc1Cl,1.34,2.14,0.85,-0.67,-0.39%
COc1cc2c(cc1C(F)(F)F)N(C(=O)Nc1cc(F)cc(-c3cccnc3)c1)CC2,1.91,2.35,0.87,2.32,2.45%
CC(C)[C@H](CO)Nc1nc(Nc2ccc(C(=O)O)c(Cl)c2)c2ncn(C(C)C)c2n1 [purvalanol-B],11.3,5.29,0.04,4.65,-1.55%
CNCCCC1(c2ccccc2)OC(C)(C)c2ccccc21 (stereo not given) [talopram],-0.51,-1.8,0.91,-2.03,-3.52%
